The campaign covered roughly 5,500 compounds. About 2,000 (36%) were called active. Another 18% or so got no clear call; they are omitted. Rule as the data show it: active = normalized growth mostly below about 0.91 (no sharp cut-off); inconclusive = no clear call, values can overlap the other calls; inactive = mostly above about 0.92. The list shows a part of the results.
Assay: chemical genetic growth profiling, strain panel (AID 1159580);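 also: tested at 20 µM; growth read once vehicle control cultures reached saturation at 30 °C; 1 = growth at the plate median or of vehicle wells; lower values mean less growth of the strain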
Conditions: S. cerevisiae deletion strains, growth OD

Measured: normalized growth

COC(=O)C(N)Cc1ccc(Cl)cc1 (stereo not given)
inactive: locus YAL040C, strain CLN3, active compounds read low 0.998 | locus YCL061C, strain MRC1 (second series), active compounds read low 0.993 | locus YDR363W, strain ESC2, active compounds read low 0.976 | locus YER002W, strain NOP16, active compounds read low 0.988 | locus YGR229C, strain SMI1, active compounds read low 0.99 | locus YNL153C, strain GIM3, active compounds read low 1.01 | locus YNL175C, strain NOP13, active compounds read low 0.965 | locus YNL197C, strain WHI3, active compounds read low 0.965 | locus YNL224C, strain SQS1, active compounds read low 0.984 | locus YOR083W, strain WHI5 (second series), active compounds read low 0.91

— PubChem BioAssay AID1159580 (chemical genetic matrix, 2015)
